Compounds without any hit were thinned out: in the full panel of roughly 83,000, 20% have a hit.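 Testing used 96-well plates and a 48-hour single-concentration exposure. Example: -40 means 40% of the starting cells died.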 A number with no mark means an inactive call. Active and inactive are the calls of the source. How the source made its calls: active means growth percent below 10; inactive means the rest.
Assays:
Experiment in all cases: NCI-60 one-dose screen, 48 h (100 = growth as untreated, 0 = no growth, -100 = all killed)
HCT-15 colon = conditions: 10 µM unless noted
HT29 colon = conditions: 10 µM unless noted
SNB-75 CNS = conditions: 10 µM unless noted
SNB-19 CNS = conditions: 10 µM unless noted
U251 CNS = conditions: 10 µM unless noted
PC-3 prostate = conditions: 10 µM unless noted
SK-MEL-5 melanoma = conditions: 10 µM unless noted
UACC-62 melanoma = conditions: 10 µM unless noted
LOX IMVI melanoma = conditions: 10 µM
SK-MEL-28 melanoma = conditions: 10 µM unless noted

| SMILES | growth (HCT-15 colon) | growth (HT29 colon) | growth (SNB-75 CNS) | growth (SNB-19 CNS) | growth (U251 CNS) | growth (PC-3 prostate) | growth (SK-MEL-5 melanoma) | growth (UACC-62 melanoma) | growth (LOX IMVI melanoma) | growth (SK-MEL-28 melanoma) |
| --- | --- | --- | --- | --- | --- | --- | --- | --- | --- | --- |
| c1ccc(Oc2c3ccccc3nc3ccccc23)cc1 | 14.6% | 2.51% (active) | 41.5% | 91.9% | 11.7% | 20.1% | 13.6% | 45.7% | 31.3% | 61.2% |
| CC(=O)[C@@]1(O)CC[C@H]2[C@@H]3CC[C@@H]4CC(=O)CC[C@]4(C)[C@H]3[C@@H](O)C[C@@]21C | 103% | 100% | 92.7% | 103% | 94.8% | 86.1% | 99.4% | 94.7% | 96.7% | 99.4% |
| Ic1cccs1 | 109% | 94.2% | 105% | 99.6% | 96.3% | 99.5% | 104% | 98.5% | 96.9% | 111% |
| COc1nc2ccccc2s1 | 98% | 102% | 81% | 110% | 108% | 89.1% | 97.5% | 103% | 82.1% | 100% |
| Cc1cccc(C)c1NC(=S)/N=C\c1c(O)[nH]c(=O)[nH]c1=O | 107% | 95.7% | 85.1% | 103% | 96.8% | 96% | 96.3% | 90.9% | 98.2% | 111% |
| CC(c1ccccc1)N(C)C (stereo not given) | 109% | 88.2% | 59.5% | 100% | 102% | 88.6% | 99.6% | 94.5% | 113% | 157% |
| Oc1cc2ccccc2c(-c2c(O)c(O)cc3ccccc23)c1O | 28.2% | 45.3% | 41.5% | 41.5% | 33.9% | 14.7% | 33.4% | 27.9% | 14.5% | 53.2% |
| COC1CC(OC(=O)c2ccc([N+](=O)[O-])cc2)C(COC(=O)c2ccc([N+](=O)[O-])cc2)O1 (stereo not given) | 100% | 121% | 87.3% | 101% | 97.2% | 89.8% | 95.7% | 98.1% | 103% | 101% |
| CSCCC(NC(=O)C(Cl)Cl)C(=O)O (stereo not given) | 102% | 100% | 85.6% | 107% | 90.9% | 89% | 99.8% | 95.8% | 98.4% | 97% |
| Nc1c(Br)cc(O)c2c1C(=O)c1ccccc1C2=O | 47.7% | 54% | 110% | 95.2% | 92% | 84.6% | 96.7% | 87.4% | 34.4% | 112% |
| Nc1nnc2cc(F)ccc2n1 | 99.4% | 111% | 75.1% | 99.2% | 110% | 96.6% | 114% | 105% | 96.3% | 108% |
| Cc1[nH]n(-c2ccccc2)c(=O)c1C=NC(=S)C(N)=S | 99.3% | 111% | 87.5% | 96.8% | 100% | 85.8% | 99.3% | 93% | 99.7% | 110% |
| NC(=O)OCCO | 108% | 99% | 110% | 108% | 97.4% | 98.5% | 95.4% | 100% | 94.6% | 113% |
| CCOc1ccc(NC(=S)N2CCC(CCCC3CCN(C(=S)Nc4ccc(OCC)cc4)CC3)CC2)cc1 | 84% | 87.7% | 80.3% | 96% | 95.1% | 99% | 42.2% | 83.7% | 95.5% | 94.9% |
| Cn1c(=O)c2[nH]c(CC(=O)O)nc2n(C)c1=O | 107% | 101% | 98.1% | 100% | 103% | 96.8% | 106% | 108% | 101% | 101% |
| O=C(NCc1ccccc1)/C(=C/c1ccccc1)NC(=O)c1ccccc1 | 106% | 92.9% | 98.1% | 97.1% | 93.4% | 88.5% | 97.5% | 93.5% | 98.3% | 117% |
| CC(=O)NC(CCC(=O)c1ccccc1)C(=O)O (stereo not given) | 104% | 93.6% | 90% | 101% | 87.6% | 80.2% | 97% | 97.4% | 100% | 105% |
| C=CCC(OC(C)=O)c1ccc(C(C)C)cc1 (stereo not given) | 107% | 92.5% | 102% | 101% | 122% | 99.1% | 117% | 105% | 104% | 120% |
| CN(C)c1ccc2c(N(C)C)cc(N(C)C)nc2c1 | 92% | 34.4% | 92.5% | 84.5% | 90.8% | 72.6% | 100% | 81.9% | 87.7% | 84.4% |
| CCN(CC)c1ccc2nc3ccc(N=Nc4ccc(N(C)C)cc4)cc3[n+](-c3ccccc3)c2c1 | -10.3% (active) | -31.8% (active) | -98.9% (active) | 40.3% | -52% (active) | 6.24% (active) | -97.4% (active) | -59.1% (active) | -91.9% (active) | -36.1% (active) |
| CCCCc1ccc2nc(NC(=O)OC)[nH]c2c1 | 7.85% (active) | 12.2% | 65.1% | 14.7% | 22.2% | 22.5% | -49.2% (active) | 41% | 25.2% | 58.8% |
| COc1ccc(/C=N/NC(=O)COCC(=O)N/N=C/c2ccc(OC)cc2)cc1 | 97.8% | 130% | 88.6% | 110% | 96.2% | 88.8% | 97.9% | 101% | 102% | 100% |
| CC(=O)C1C(=O)C(=O)N(c2ccc(Cl)c(Cl)c2)C1=O (stereo not given) | 93.8% | 107% | 78.3% | 107% | 101% | 96.9% | 107% | 101% | 94.4% | 103% |
| COc1cccc2c1Cc1ccccc1-2 | 114% | 100% | 110% | 94.4% | 103% | 91.1% | 100% | 99.3% | 80.3% | 115% |
| Cc1ccc(NCN2C(=O)c3ccccc3C2=O)c(C)n1 | 115% | 104% | 116% | 113% | 103% | 101% | 100% | 109% | 104% | 116% |
| O=C(NC1CCCCC1)c1ccc(Cl)cc1 | 108% | 101% | 90% | 101% | 98.6% | 102% | 101% | 97.6% | 97.4% | 112% |
| COc1cccc(C(=O)NNC(=O)c2cccc3ccccc23)c1 | 100% | 98.2% | 98.7% | 110% | 102% | 106% | 107% | 128% | 98.5% | 117% |
| CCOC(=O)CNC | 99.1% | 117% | 83.4% | 100% | 89.4% | 93.9% | 101% | 94.8% | 95.6% | 105% |
| CC(C)c1ncc([N+](=O)[O-])n1C | 101% | 108% | 116% | 111% | 104% | 102% | 114% | 107% | 108% | 119% |
